Our source for the growth inhibition values is PubChem BioAssay (NCI).

“And” between values parts separate entries of the source, which are not always exact repeats. Identical values can stand only once. The panel holds about 79,000 compounds, 15% with a hit somewhere; the sample as a whole holds those more often. A number with no mark means an inactive call. The source made the active and inactive calls. Rule as the data show it: active = growth inhibition above about 70%; inactive = the rest.

Experiment [1] can be described thus: NCI Yeast Anticancer Drug Screen. Data for the rad50 strain (AID 155).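 Also: 0% = growth of vehicle-only cultures of the same strain.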 To be noted: S. cerevisiae rad50 strain growth inhibition, hits give high values; at 50.0 µM unless noted. In a few lines: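 Inhibition values express reduced yeast growth in compound-treated cultures relative to vehicle-treated controls.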
Experiment [2] in a line: NCI Yeast Anticancer Drug Screen. Data for the mec2-1 strain (AID 157). As to conditions: S. cerevisiae mec2-1 strain, hits give high values; at 50.0 µM unless noted. The procedure, abridged:
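Vehicle-treated cultures served as reference for growth inhibition of compound-exposed mec2-1 yeast.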

Experiment [3] in a line: NCI Yeast Anticancer Drug Screen. Data for the sgs1 mgt1 strain (AID 161).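 Also: 0% = growth of cultures given vehicle only.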 To be noted: S. cerevisiae sgs1 mgt1 strain, hits give high values; at 50.0 µM unless noted. In a few lines:
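Read-out: growth inhibition vs vehicle controls. Cells: mutant yeast strain deficient in DNA damage repair.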

A short description of experiment [4]: NCI Yeast Anticancer Drug Screen. Data for the cln2 rad14 strain (AID 165).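 Also: 0% = growth equal to vehicle treated cultures.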 To be noted: S. cerevisiae cln2 rad14 strain, hits give high values; at 50.0 µM unless noted. In a few lines: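 Each compound was tested on cln2 rad14 yeast. Inhibition of growth was calculated against vehicle-exposed controls.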
Experiment [5] in a line: NCI Yeast Anticancer Drug Screen. Data for the bub3 strain (AID 167). As to conditions: S. cerevisiae bub3 mutant strain, hits give high values; at 50.0 µM unless noted. The procedure, abridged:
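Steps: expose the mutant yeast strain to compound; grow alongside vehicle-treated cultures; measure growth; express inhibition against the vehicle cultures.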

The nature of experiment [6]: NCI Yeast Anticancer Drug Screen. Data for the mlh1 rad18 strain (AID 175). To be noted: S. cerevisiae mlh1 rad18 strain growth inhibition, hits give high values; at 50.0 µM unless noted. The procedure, abridged:
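Vehicle-treated cultures served as the reference for growth inhibition in a yeast strain carrying DNA damage repair alterations exposed to each compound.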

Regarding `O=C1Nc2cc(Br)ccc2C1=O`, the growth inhibition in experiment [1] was 7.5%; in experiment [2], 23.1%; in experiment [3], 2%; in experiment [4], 11.8%; in experiment [5] it was 10.4%; in experiment [6], 15.2%.
With `CC1=CCC(CC2CO2)C1(C)C` (stereo not given), the growth inhibition in experiment [1] was -27.6%; in experiment [2], -48.4%; in experiment [3], -17.2%; in experiment [4], -9.95%; in experiment [5] it was -35.2%; in experiment [6], -31.1%.
On to `COc1ccc(C2=N/C(=C\c3ccccc3)C(=O)O2)cc1`, for which the growth inhibition in experiment [1] was -4.05%; in experiment [2], 8.6%; in experiment [3], 28.4%; in experiment [4] it was -22.4%; in experiment [5], -4%; in experiment [6] it was -0.9%.
On to `Cc1cc(NC(=O)C(=O)Cc2nc3ccccc3s2)ccc1Cl`, for which the growth inhibition was 25.9% in experiment [1]; 12.7% in experiment [2]; 21.9% in experiment [3]; 43.9% in experiment [4]; 10.9% in experiment [5]; 19.1% in experiment [6].
On to `CCCCCCCCN(CCCCCCCC)CC(O)c1cc(Cl)c(Cl)c(Cl)c1` (stereo not given), for which the growth inhibition in experiment [1] is 24.1%; in experiment [2] it was 12.3%; in experiment [3], 47.4%; in experiment [4], 53.9%; in experiment [5], 18.6%; in experiment [6] it was 33%.
Consider `O=C(c1ccc(Cl)cc1)c1ccc(OCCCOc2ccc(C(=O)c3ccc(Cl)cc3)cc2Cl)c(Cl)c1`, for which the growth inhibition was 9.55% in experiment [1]; -7.95% in experiment [2]; -2.35% in experiment [3]; -46.9% in experiment [4]; -20.3% in experiment [5]; 2.15% in experiment [6].
Turning to `O=C(OCCCl)c1ccc(Cl)c(Cl)c1`, the growth inhibition is 5.75% in experiment [1]; -20.1% in experiment [2]; 7.05% in experiment [3]; 9% in experiment [4]; 3.75% in experiment [5]; -19.9% in experiment [6].
Turning to `CN(C)S(=O)(=O)c1ccccc1C(O)(c1ccccc1)c1ccccc1` (tested in a mixture with another compound), the growth inhibition is 35.1% in experiment [1]; 8.7% in experiment [2]; -7.75% in experiment [3]; -4.55% in experiment [4]; 15.2% in experiment [5]; 32.4% in experiment [6].
As to `CC(C)(C)NC(=O)Nc1ccc2ccccc2c1`, the growth inhibition was -7.7% in experiment [1]; 3.95% in experiment [2]; -8.2% in experiment [3]; -68.5% in experiment [4]; -24.1% in experiment [5]; -11.3% in experiment [6].
As to `CCCCCCCS(=O)c1nc2ccccc2s1` (stereo not given), the growth inhibition in experiment [1] was 37.2%; in experiment [2], 15.2%; in experiment [3], 60.9%; in experiment [4] it was 20.2%; in experiment [5], 42.8%; in experiment [6], 27.6%.
As to `N#CCN1CCc2ccccc2C1`, the growth inhibition in experiment [1] was -8.45%; in experiment [2], -7.15%; in experiment [3], -6.65%; in experiment [4], -33.9%; in experiment [5], -11.7%; in experiment [6], -6%.
In the case of `CC/C=C/C(CC)(C(=O)OCC)C(=O)OCC`, the growth inhibition in experiment [1] was 5.45%; in experiment [2], -15.8%; in experiment [3], -6.7%; in experiment [4], -2%; in experiment [5], -16.3%; in experiment [6], -20.1%.
For `C[n+]1ccc2ccccc2c1`, the growth inhibition in experiment [1] is 6.9% and -7.2%; in experiment [2], 0.55% and 5.3%; in experiment [3] it was 21.2% and 1.15%; in experiment [4], -36.8% and -2.25%; in experiment [5], 3.05% and -6.5%; in experiment [6], 9.6% and 10.4%.
`O=c1c2cncnc2sc2nc3ccccc3n12`: the growth inhibition in experiment [1] was 16.1%; in experiment [2], -9.55%; in experiment [3], 28.3%; in experiment [4], 11.9%; in experiment [5], 15.3%; in experiment [6], 23.4%.
Turning to `O=C(O)C(F)(F)C(F)(F)C(F)(F)F`, the growth inhibition in experiment [1] was 5.95%; in experiment [2], -2.3%; in experiment [3], -6.75%; in experiment [4] it was 14.6%; in experiment [5] it was 1.15%; in experiment [6], 3.25%.
Turning to `CC1COC(C)(C)P(=O)(c2ccccc2)C1` (stereo not given), the growth inhibition in experiment [1] is -6.9%; in experiment [2], -9%; in experiment [3] it was -11.3%; in experiment [4], 16.2%; in experiment [5], -7.15%; in experiment [6], -27.4%.
On to `CCCCOP(=O)(Nc1ccc([N+](=O)[O-])cc1)OCCCC`, for which the growth inhibition in experiment [1] is 94.1% (active); in experiment [2], 86.3% (active); in experiment [3], 91.1% (active); in experiment [4], 74% (active); in experiment [5] it was 77.2% (active); in experiment [6] it was 87.5% (active).
Regarding `OC1(c2nccc3ccccc23)CCN(CCc2ccccc2)CC1`, the growth inhibition in experiment [1] was 46.5%; in experiment [2] it was 33.4%; in experiment [3] it was 55.8%; in experiment [4], 40.5%; in experiment [5], 17.9%; in experiment [6], 34.8%.
Turning to `C/C(=N/NC(N)=S)c1c(C)[nH]c2ccccc12`, the growth inhibition in experiment [1] is 3.1%; in experiment [2] it was 10.2%; in experiment [3], -7.7%; in experiment [4] it was -78.8%; in experiment [5] it was -45%; in experiment [6], 0.95%.
Regarding `Cn1ncc2c(NC(C)(C)CC(C)(C)C)ncnc21`, the growth inhibition in experiment [1] is 21.1%; in experiment [2], 7.95%; in experiment [3] it was 1.05%; in experiment [4], 1.55%; in experiment [5] it was 45.4%; in experiment [6], 16.8%.
